According to ChEMBL document CHEMBL3988442, “University of Dundee, Small-Polar-MMV Screening Library” (2021):
For some assays here: Entries with a potency or affinity are not part of this list.

How the values were obtained:
Design in all cases: scale not given: direction of the effect not stated beside the values
[1] = biological target: Protein translocase subunit SecA (Escherichia coli (strain K12)) (UniProt P10408); assay: Assay to Identify E. coli SecA ATPase Inhibitors; type: functional; settings: 30 µM
[2] = biological target: T1, Ubiquitin-activating enzyme e1, putative (Leishmania donovani (strain BPK282A1)) (UniProt E9BSI1); assay: Leishmania donovani Ubiquitin Activating Enzyme (LdE1); type: functional; settings: 30 µM
T1 sequence (whole entry): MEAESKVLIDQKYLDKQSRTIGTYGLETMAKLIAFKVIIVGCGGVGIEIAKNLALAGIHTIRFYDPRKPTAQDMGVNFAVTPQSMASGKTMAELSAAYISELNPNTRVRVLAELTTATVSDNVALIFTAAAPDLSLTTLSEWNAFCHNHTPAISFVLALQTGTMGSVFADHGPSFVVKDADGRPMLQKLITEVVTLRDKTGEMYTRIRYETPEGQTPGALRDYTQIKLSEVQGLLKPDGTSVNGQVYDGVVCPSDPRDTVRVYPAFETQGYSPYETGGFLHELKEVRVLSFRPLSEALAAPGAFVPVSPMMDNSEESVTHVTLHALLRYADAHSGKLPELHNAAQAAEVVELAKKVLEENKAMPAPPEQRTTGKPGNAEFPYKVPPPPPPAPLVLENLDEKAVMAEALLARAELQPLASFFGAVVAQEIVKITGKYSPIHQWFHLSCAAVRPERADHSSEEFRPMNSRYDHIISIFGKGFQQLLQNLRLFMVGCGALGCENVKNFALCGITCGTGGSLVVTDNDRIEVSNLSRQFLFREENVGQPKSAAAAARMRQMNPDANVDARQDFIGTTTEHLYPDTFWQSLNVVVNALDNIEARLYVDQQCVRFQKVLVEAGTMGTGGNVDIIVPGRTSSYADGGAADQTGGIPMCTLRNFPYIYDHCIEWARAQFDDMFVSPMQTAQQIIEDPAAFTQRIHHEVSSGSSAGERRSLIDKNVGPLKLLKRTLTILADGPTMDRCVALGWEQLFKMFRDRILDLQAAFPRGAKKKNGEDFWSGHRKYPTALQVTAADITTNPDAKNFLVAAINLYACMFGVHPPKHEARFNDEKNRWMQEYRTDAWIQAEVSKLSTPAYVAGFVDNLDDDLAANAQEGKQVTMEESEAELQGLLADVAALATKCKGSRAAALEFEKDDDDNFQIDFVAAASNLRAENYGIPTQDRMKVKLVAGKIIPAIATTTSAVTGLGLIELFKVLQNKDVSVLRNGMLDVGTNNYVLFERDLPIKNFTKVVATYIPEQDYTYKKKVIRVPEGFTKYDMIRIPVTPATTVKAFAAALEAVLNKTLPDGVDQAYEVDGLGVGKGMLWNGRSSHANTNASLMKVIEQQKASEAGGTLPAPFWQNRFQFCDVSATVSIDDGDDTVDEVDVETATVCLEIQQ

[3] = biological target: AMP-activated protein kinase, AMPK (Homo sapiens) (UniProt P54646+O43741+P54619+Q9UGJ0+Q9Y478+Q13131+Q9UGI9); assay: AMP-dependent Kinase enzyme assay. An in vitro enzyme assay that detects ADP turnover that is directly proportional to AMPK activity. This uses naive AMPK that is activated during the assay with MK-8722; type: functional; settings: 30 µM
[4] = biological target: Sialic acid-binding Ig-like lectin 9 (Homo sapiens) (UniProt Q9Y336); assay: Hs-Siglec9 ALPHAscreen SOP 20170721; settings: 10 µM
Trypanosoma cruzi = assay: Trypanosoma cruzi phosphomannomutase and mannose-1-phosphate guanylyltransferase assay; type: functional; settings: 10 µM
[5] = biological target: T2, Arginase-2, mitochondrial (Homo sapiens) (UniProt P78540); assay: in vitro enzyme assay to detect the production of urea directly proportional to the activity of Arginase II; type: functional; settings: 33.3 µM; note: in the data most compounds retested in dose-response had high values
T2 sequence (whole entry): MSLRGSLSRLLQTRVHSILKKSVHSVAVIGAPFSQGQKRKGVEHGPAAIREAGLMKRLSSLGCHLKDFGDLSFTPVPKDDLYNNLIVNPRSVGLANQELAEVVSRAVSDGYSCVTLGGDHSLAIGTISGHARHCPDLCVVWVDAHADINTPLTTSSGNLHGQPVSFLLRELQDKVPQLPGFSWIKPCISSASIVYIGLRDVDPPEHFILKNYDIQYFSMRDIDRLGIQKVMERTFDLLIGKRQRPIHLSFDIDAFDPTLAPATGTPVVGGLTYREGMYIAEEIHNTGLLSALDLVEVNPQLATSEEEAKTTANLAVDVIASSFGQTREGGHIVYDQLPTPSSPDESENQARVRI

[6] = biological target: T3, Proteasome subunit beta (Trypanosoma cruzi) (UniProt O96673); assay: Trypanosoma cruzi proteasome chymotrypsin-like activity (TcProtChymo) assay.; note: in the data most compounds retested in dose-response had high values; type: functional; settings: 9.37 µM
T3 sequence (whole entry): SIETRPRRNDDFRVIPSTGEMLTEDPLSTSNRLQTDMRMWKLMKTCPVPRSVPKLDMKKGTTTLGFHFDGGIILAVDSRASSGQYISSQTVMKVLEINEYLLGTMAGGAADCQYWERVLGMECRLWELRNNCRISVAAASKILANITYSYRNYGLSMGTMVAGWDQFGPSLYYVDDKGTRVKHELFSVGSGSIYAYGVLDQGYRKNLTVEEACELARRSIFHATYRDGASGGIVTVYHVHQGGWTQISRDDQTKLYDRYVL

Homo sapiens = organism: Homo sapiens; assay: To identify inhibition of the IFN signalling (Jak-Stat) pathway via expression of an eGFP reporter gene under the control of an IFN-stimulated response element (ISRE) containing MxA promoter.; type: functional; settings: 30 µM
[7] = biological target: T4, Tyrosyl-tRNA synthetase, putative (Trypanosoma cruzi (strain CL Brener)) (UniProt Q4DSP6); assay: Trypanosoma cruzi tyrosyl tRNA synthetase (TcYRS) _High Tyrosine SOP; type: functional; settings: 30 µM; note: in the data most compounds retested in dose-response had high values
T4 sequence (whole entry): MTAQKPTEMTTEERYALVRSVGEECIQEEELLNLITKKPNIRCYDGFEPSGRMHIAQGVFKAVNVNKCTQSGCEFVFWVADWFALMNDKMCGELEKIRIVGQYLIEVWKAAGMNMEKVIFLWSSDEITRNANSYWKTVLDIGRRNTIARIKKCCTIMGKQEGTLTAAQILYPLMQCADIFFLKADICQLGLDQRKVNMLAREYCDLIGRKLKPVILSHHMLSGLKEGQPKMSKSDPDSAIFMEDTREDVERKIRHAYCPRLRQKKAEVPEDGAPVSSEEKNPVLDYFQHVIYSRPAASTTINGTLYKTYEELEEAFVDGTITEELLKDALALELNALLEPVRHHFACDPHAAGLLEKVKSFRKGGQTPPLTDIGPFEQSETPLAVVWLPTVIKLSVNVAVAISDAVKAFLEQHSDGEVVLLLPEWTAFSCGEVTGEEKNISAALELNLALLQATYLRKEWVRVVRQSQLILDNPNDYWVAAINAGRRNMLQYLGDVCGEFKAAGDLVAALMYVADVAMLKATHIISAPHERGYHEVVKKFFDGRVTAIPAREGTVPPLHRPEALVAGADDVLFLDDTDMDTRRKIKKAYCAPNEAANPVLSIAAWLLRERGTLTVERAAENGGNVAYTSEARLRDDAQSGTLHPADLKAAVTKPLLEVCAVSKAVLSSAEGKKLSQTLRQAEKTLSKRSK

[8] = biological target: T4, Tyrosyl-tRNA synthetase, putative (Trypanosoma cruzi (strain CL Brener)); assay: Trypanosoma cruzi tyrosyl tRNA synthetase (TcYRS) SOP; type: functional; settings: 30 µM
[9] = biological target: Chromo domain-containing protein 1 (Saccharomyces cerevisiae (strain ATCC 204508 / S288c) (Baker's yeast)) (UniProt P32657); assay: ScCHD-1 Enzyme Inhibition Assay; type: functional; settings: 30 µM; note: in the data most compounds retested in dose-response had high values
Chromo domain-containing protein 1 (Saccharomyces cerevisiae (strain ATCC 204508 / S288c) (Baker's yeast)), sequence (P32657 whole entry, the tested form may be a part): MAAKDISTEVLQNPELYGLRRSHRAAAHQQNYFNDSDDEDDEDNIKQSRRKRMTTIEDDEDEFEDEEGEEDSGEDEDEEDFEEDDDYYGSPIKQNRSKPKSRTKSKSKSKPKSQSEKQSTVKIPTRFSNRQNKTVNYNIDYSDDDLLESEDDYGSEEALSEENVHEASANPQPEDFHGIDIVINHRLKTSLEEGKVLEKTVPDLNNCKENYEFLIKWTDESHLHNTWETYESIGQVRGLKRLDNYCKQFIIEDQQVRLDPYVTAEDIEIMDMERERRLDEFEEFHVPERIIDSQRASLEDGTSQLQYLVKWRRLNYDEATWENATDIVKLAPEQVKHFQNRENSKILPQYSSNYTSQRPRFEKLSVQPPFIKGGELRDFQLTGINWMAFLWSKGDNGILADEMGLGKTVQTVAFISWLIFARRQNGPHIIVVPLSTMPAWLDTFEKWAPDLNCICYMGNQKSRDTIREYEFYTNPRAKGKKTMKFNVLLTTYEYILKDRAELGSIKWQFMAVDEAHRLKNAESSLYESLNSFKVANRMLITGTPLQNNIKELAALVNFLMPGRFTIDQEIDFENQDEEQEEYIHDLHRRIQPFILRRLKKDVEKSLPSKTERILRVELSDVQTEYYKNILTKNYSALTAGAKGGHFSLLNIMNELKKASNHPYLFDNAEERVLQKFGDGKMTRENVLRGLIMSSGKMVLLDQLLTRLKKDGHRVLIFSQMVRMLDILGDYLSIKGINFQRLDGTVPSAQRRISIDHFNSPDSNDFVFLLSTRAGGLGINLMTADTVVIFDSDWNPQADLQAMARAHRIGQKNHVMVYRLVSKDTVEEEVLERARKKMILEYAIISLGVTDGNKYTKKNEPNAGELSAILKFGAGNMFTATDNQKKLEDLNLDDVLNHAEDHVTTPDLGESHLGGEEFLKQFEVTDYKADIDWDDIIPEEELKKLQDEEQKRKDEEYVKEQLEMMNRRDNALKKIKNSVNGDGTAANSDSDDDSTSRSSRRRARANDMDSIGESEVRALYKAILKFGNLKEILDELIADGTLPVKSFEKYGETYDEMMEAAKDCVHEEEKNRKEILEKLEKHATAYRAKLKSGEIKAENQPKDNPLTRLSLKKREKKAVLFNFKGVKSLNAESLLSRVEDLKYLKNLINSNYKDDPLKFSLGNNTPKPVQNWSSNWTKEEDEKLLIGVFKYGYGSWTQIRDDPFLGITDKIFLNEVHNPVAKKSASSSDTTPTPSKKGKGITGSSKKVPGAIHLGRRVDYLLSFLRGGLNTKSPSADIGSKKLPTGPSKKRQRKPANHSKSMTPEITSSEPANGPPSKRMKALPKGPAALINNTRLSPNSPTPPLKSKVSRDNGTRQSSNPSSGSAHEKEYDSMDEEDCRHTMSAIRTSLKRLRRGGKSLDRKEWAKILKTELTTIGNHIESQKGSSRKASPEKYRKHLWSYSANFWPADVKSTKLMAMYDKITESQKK

Sialic acid-binding Ig-like lectin 9 (Homo sapiens), sequence (Q9Y336 whole entry): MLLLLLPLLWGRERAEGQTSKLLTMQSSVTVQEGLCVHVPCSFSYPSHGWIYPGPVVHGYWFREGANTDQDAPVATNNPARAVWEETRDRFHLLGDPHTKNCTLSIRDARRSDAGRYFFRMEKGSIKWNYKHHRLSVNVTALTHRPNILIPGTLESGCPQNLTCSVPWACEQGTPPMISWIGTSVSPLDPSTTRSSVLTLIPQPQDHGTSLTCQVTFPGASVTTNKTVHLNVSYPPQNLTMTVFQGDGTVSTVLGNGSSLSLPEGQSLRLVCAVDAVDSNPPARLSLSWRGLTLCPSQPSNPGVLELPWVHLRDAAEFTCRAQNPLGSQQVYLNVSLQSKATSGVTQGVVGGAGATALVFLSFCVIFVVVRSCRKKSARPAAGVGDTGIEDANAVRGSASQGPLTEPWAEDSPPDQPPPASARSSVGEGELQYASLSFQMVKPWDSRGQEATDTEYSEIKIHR
Protein translocase subunit SecA (Escherichia coli (strain K12)), sequence (P10408 whole entry): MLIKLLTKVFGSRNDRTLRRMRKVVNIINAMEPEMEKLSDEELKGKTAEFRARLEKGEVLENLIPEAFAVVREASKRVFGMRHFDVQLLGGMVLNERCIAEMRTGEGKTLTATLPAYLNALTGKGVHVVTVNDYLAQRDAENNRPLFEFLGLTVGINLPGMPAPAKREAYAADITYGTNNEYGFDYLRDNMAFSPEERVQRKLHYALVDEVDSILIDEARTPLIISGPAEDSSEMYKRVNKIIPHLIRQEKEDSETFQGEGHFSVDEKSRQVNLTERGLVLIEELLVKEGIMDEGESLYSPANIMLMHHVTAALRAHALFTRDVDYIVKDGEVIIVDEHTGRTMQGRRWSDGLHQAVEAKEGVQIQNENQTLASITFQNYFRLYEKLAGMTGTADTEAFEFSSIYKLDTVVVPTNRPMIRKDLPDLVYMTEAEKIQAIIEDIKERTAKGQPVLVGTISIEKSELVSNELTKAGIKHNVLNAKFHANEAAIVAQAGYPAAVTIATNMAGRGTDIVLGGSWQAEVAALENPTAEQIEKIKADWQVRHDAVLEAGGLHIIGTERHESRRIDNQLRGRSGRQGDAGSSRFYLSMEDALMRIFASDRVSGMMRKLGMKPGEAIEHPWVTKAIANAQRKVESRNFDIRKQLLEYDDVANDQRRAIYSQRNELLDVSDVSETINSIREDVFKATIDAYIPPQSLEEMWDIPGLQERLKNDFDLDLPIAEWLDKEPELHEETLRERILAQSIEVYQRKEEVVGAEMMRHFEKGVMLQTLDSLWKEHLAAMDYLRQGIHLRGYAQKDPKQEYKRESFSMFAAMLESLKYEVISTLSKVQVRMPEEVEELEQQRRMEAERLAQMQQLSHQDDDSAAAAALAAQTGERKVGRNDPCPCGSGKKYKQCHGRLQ

SMILES | Percent Effect [1] [%] | Percent Effect [2] [%] | Percent Effect [3] [%] | Percent Effect [4] [%] | Percent Effect (Trypanosoma cruzi) [%] | Percent Effect [5] [%] | Percent Effect [6] [%] | Percent Effect (Homo sapiens) [%] | Percent Effect [7] [%] | Percent Effect [8] [%] | Percent Effect [9] [%]
O=C(NCCN1CCNCC1)c1nc2ccccc2c(=O)[nH]1 | 3.26 | 9.33 | 2.04 | -5.44 | -7.47 | -10.7 | 12 | -0.251 | 4.23 | 12.8 | -7.33
Cn1nc(C(=O)N2CCCCC2c2nc3cc(F)ccc3[nH]2)ccc1=O (configuration not stated) | -6.48 | 15.3 | -16.2 | 39.4 | 10.6 | 3.97 | 9.82 | -6.87 | 2.1 | 17.9 | -10.9
CCNC(=O)c1ccc(N2CCCC(c3nccn3C(C)C)C2)nc1 (configuration not stated) | -2.94 | 8 | -3.44 | 14.3 | 5.16 | 20.3 | 11.2 | 6.3 | 3.83 | 11.1 | -4.72
Cc1ncsc1C(=O)NCCOc1ncc(Cl)cc1Cl | -6.27 | 5.41 | 1.84 | 0.223 | 0.977 | 4.17 | 11.1 | 25.4 | 10.9 | 11 | -5.96
COc1ccc(C)cc1CN1CCCC1c1noc(C2CC2)n1 (configuration not stated) | -1.46 | -2.7 | -7.59 | -1.73 | 5.85 | -9.8 | 18.7 | 67.4 | 9.9 | 18.3 | -3.74
CC(C)CN1CCCn2nc(CNC(=O)CCN)cc2C1 | -6.28 | 5.33 | 4.29 | 6.76 | 1.85 | 3.65 | 13.4 | 7.88 | 6.01 | 16.1 | -5.7
CCOC1CCN(C(=O)c2cnn(-c3ccccc3Cl)c2)CC1 | -4.12 | 8.11 | -9.38 | 9.51 | 0.283 | 0.802 | 2.34 | 4.91 | 6.4 | 16.1 | -0.798
Cc1n[nH]c(C2CN(C(=O)c3ccnc(C4CC4)n3)CCO2)n1 (configuration not stated) | -1.78 | 10.4 | 5.44 | 10.3 | -0.0979 | 5.26 | 9.78 | -6.73 | 5.71 | -23.5 | -12.2
Cc1ccc(C2COCCN2C(=O)c2ccc(N(C)C)cc2)o1 (configuration not stated) | -1.88 | 10.7 | -8.36 | 13.4 | 3.02 | 13.5 | 15.9 | 19.2 | 2.73 | 18.5 | -4.41
CCNc1cc2c(nn1)CCN(C(=O)c1cccc3c1OCCO3)C2 | -5.14 | 7.79 | -15.3 | 14.1 | 5.99 | -6.76 | 15.4 | 1.1 | 5.83 | 14.6 | -10.8
COc1ccc(COCC(O)CNC(=O)c2cccnc2)cc1 (configuration not stated) | -2.83 | 3.8 | 0.844 | -5.42 | -7.08 | -5.38 | 8.75 | 2.64 | 1.04 | 0 | -14.1
CC(C)c1ccc(-c2nnn(CCNS(C)(=O)=O)n2)cc1 | -4.75 | 2.74 | 0.921 | 2.29 | 4.96 | -2 | 4.71 | -14 | -4.17 | 8.64 | -0.501
Cc1ccc(-c2nc(CN3CCOC(Cn4cccn4)C3)cs2)o1 (configuration not stated) | 0.91 | 2.7 | -3.73 | 5.65 | 7.14 | 0.476 | 12.4 | 4.23 | 2.65 | 9.76 | 0.401
O=C(NC1COC2(CCN(Cc3ccccn3)CC2)C1)c1ccccn1 (configuration not stated) | -2.18 | 23.4 | -0.85 | -5.11 | 0.888 | 8.39 | 16.7 | 10.3 | 10.6 | 16.7 | 31.1
O=C1[C@@H]2CCN(Cc3ccoc3)C[C@@H]2OCCN1c1ccccc1 | -5.21 | 10.7 | 13 | 1.36 | -2.95 | 8.16 | 5.02 | 5.67 | 3.19 | 11.5 | 1.78
CCOCC1CN(C)Cc2cnn(CC3CCCC3)c21 (configuration not stated) | 0.927 | 5.48 | 0.312 | 7.92 | 7.14 | 2 | 9.68 | -29.3 | 7.29 | 11.1 | -3.7
CCN1CCC(NC(=O)CN2CCCC2Cn2cncn2)CC1 (configuration not stated) | -0.772 | 6.33 | -1.15 | -1.21 | -5.64 | 0.645 | 8.92 | 4.26 | 3.12 | 2.53 | -22.4
COCCn1ccnc1C1CCCN(C(=O)CSCC2CC2)C1 (configuration not stated) | -1.08 | 6.94 | -7.23 | -0.00565 | 4.37 | 0 | 19.1 | 1.07 | 3.16 | 7.69 | -0.19
CS(=O)(=O)CCC(=O)N1CCC2(CCCN(C3CCOCC3)C2=O)C1 (configuration not stated) | 0.12 | 8.22 | -3.26 | 6.39 | 1.19 | -3.19 | 12.6 | -2.62 | 6.25 | 13.6 | -3.06
COc1ccc(Nc2nc3c(C)nn(C)c3c(=O)n2C)c(OC)c1 | -1.13 | 15.6 | -2.05 | 14.5 | 6.79 | -12.4 | 10.3 | 0.301 | 8.6 | 18.5 | -5.3
Cn1nc(CNC(=O)c2nc3ccccc3s2)c2c1CCOC2 | -1.59 | 0 | 8.14 | 0.56 | 5.03 | -0.645 | 4.18 | 24.8 | 1.06 | 6.41 | -5.4
O=C1CC[C@@H]2[C@@H](CCN2C(=O)c2ccsc2)N1CC1CC1 | -4.27 | -2.7 | 6.58 | -0.934 | 4.2 | 2.23 | 21.4 | -14.4 | 4.32 | 7.69 | 2.18
